The values that follow come from PubChem BioAssay.

Activity calls are given as the source filed them.

Assay [1] has as its target NADPH oxidase 5 (Homo sapiens) (UniProt Q96PH1). Kind of assay: NOX5-dependent H2O2 signal modulators, primary screen, NOX inhibitor project, cell-based, HEK293-NOX5, Amplex Red fluorescence (AID 1161). The note with it: HEK293-NOX5, ionomycin, 45 min, higher = more signal.
The nature of assay [2]: A549 cell viability effects, profiling panel, calcein-AM fluorescence, 48 h, basal (AID 1162). Also: test concentration not given here. The note with it: higher = more signal.
Assay [3] in a line: adipocyte viability effects, profiling panel, cell-based, 3T3-L1 adipocytes, calcein-AM fluorescence, 48 h, basal (AID 1163). Also: test concentration not given here. As to conditions: 3T3-L1 adipocytes viability, higher = more signal.
Assay [4] is described as follows: HepG2 cell viability effects, profiling panel, calcein-AM fluorescence, 48 h, basal (AID 1164). Also: test concentration not given here. As to conditions: higher = more signal.
Assay [5] can be described thus: MM1S cell viability effects, profiling panel, calcein-AM fluorescence, 48 h, basal (AID 1165).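 Also: viability of MM1S multiple myeloma cells under basal unstimulated conditions; test concentration not given here.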 As to conditions: higher = more signal.
Assay [6] can be described thus: basal RPMI8226 viability, no added stimulus, profiling panel, cell-based, calcein-AM fluorescence, 48 h, PK04 Diversity Set (AID 1166).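 Also: cells grown under basal conditions without added stimulus; test concentration not given here.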 The note with it: RPMI8226 myeloma viability, higher = more signal.
Assay [7] can be described thus: basal HepG2 mitochondrial membrane potential changes, profiling panel, cell-based, JC-1 fluorescence, 24 h, 100 nL compound (AID 1167). Also: test concentration not given here. The note with it: higher = more signal.
Assay [8] is described as follows: basal 3T3-L1 adipocyte mitochondrial potential changes, profiling panel, cell-based, JC-1 fluorescence, 3T3-L1 adipocytes, 24 h, 100 nL compound (AID 1168). Also: test concentration not given here. As to conditions: JC-1 mitochondrial fluorescence, higher = more signal, called active from +8 up or from −8 down.
The nature of assay [9]: basal RPMI8226 mitochondrial membrane potential changes, profiling panel, cell-based, JC-1 fluorescence, 24 h, 100 nL compound (AID 1169). Also: test concentration not given here. As to conditions: RPMI8226 myeloma, JC-1 mitochondrial potential fluorescence, higher = more signal.
Assay [10] in a line: basal MM1S mitochondrial membrane potential changes, profiling panel, cell-based, JC-1 fluorescence, 24 h, 100 nL compound (AID 1170). Also: test concentration not given here. As to conditions: higher = more signal.
A short description of assay [11]: A549 lung cancer cell viability effects, profiling panel, resazurin fluorescence, 24 h, PK04 Diversity Set (AID 1171). Also: test concentration not given here. As to conditions: higher = more signal, called active from +8 up or from −8 down. In general terms: Resazurin is reduced to fluorescent resorufin, in cell work by metabolically active cells.
Assay [12] is described as follows: HepG2 liver cancer cell viability effects, profiling panel, resazurin fluorescence, 24 h, PK04 Diversity Set (AID 1172). Also: test concentration not given here. As to conditions: higher = more signal.
Assay [13] can be described thus: basal S. cerevisiae growth modulation, no modifier, primary screen, OD600, strain BY4716, 24 h, basal condition (AID 1173). The note with it: OD600, 24 h, higher = more signal, called active from +8 up or from −8 down.
Assay [14] can be described thus: MM1S myeloma cell viability, profiling panel, resazurin fluorescence, basal, 24 h, PK04 Diversity Set (AID 1174).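 Also: MM1S multiple myeloma cell line; test concentration not given here.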 As to conditions: higher = more signal, called active from +8 up or from −8 down.
Assay [15] concerns the target Dihydroorotate dehydrogenase (quinone), mitochondrial (Plasmodium falciparum (isolate 3D7)) (UniProt Q08210). Kind of assay: PfDHODH enzyme inhibitors, primary screen, biochemical, C-terminal His tag, absorbance 600 nm (AID 1175).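 Also: recombinant parasite enzyme with a five histidine tag at its C terminus; test concentration not given here.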 As to conditions: DCIP absorbance 600 nm, higher = more signal, called active from +8 up or from −8 down.
The nature of assay [16]: S. cerevisiae RM11-1a growth modifiers, primary screen, strain RM11-1a, OD600, basal, 24 h (AID 1177).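 Also: cultures grown under basal conditions with no added stressor; test concentration not given here.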 The note with it: OD600, 24 h, higher = more signal, called active from +8 up or from −8 down.
A short description of assay [17]: E. coli acrAB mutant growth effects, primary screen, E. coli filamentation inducers, strain DRC39, OD650, 24 h (AID 1178).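 Also: growth measured as culture turbidity by optical density at 650 nm; test concentration not given here.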 As to conditions: higher = more signal, called active from +8 up or from −8 down.
Assay [18] can be described thus: E. coli acrAB mutant growth effects, primary screen, E. coli filamentation inducers, strain DRC39, OD650, 48 h (AID 1179).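 Also: screen aims at cell division blockers that make cells filament.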 As to conditions: E. coli DRC39 delta-acrAB growth, higher = more signal, called active from +8 up or from −8 down.
A short description of assay [19]: RPMI8226 myeloma cell viability, profiling panel, resazurin fluorescence, basal, 24 h, PK04 Diversity Set (AID 1180).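 Also: RPMI8826 multiple myeloma cell line at 5000 cells per well; test concentration not given here.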 As to conditions: higher = more signal.
Assay [20] addresses E3 ubiquitin-protein ligase XIAP (Homo sapiens) (UniProt P98170). As to the kind of experiment: XIAP binders, primary screen, biophysical, small-molecule microarray, fluorescence 635 nm (AID 1181).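 Also: score merges 667 nm emission and signal to noise over triplicate slides.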 The note with it: small-molecule microarray binding, higher = more signal.

Chain of Dihydroorotate dehydrogenase (quinone), mitochondrial (Plasmodium falciparum (isolate 3D7)) (Q08210 whole entry, looked up): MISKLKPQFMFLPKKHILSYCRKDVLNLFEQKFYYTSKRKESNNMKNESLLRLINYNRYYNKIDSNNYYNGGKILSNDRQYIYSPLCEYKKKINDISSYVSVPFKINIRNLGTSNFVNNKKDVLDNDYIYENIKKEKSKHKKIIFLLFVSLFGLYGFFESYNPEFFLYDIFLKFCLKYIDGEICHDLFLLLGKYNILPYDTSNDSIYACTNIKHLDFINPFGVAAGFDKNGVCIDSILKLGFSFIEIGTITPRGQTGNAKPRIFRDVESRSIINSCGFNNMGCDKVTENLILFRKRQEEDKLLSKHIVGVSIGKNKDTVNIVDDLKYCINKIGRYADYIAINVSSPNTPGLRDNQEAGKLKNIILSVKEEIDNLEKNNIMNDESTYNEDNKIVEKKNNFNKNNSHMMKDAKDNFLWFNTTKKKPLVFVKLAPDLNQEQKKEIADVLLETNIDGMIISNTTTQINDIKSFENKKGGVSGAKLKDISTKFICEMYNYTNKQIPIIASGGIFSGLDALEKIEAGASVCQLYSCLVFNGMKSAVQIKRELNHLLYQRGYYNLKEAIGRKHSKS
Chain of E3 ubiquitin-protein ligase XIAP (Homo sapiens) (P98170 whole entry, looked up): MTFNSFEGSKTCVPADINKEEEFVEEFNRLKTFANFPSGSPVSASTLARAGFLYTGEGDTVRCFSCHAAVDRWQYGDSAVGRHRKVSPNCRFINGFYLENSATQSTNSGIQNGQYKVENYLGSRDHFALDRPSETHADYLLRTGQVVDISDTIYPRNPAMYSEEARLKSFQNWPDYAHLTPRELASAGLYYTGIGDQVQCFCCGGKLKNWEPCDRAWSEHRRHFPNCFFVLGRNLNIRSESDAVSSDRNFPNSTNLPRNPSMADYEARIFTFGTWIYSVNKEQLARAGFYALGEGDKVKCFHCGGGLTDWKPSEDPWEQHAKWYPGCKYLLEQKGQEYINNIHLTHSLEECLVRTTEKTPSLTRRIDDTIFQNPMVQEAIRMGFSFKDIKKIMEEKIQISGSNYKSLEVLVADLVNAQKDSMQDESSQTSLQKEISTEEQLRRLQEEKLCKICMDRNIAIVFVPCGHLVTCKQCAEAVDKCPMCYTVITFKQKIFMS
Chain of NADPH oxidase 5 (Homo sapiens) (Q96PH1 whole entry, looked up): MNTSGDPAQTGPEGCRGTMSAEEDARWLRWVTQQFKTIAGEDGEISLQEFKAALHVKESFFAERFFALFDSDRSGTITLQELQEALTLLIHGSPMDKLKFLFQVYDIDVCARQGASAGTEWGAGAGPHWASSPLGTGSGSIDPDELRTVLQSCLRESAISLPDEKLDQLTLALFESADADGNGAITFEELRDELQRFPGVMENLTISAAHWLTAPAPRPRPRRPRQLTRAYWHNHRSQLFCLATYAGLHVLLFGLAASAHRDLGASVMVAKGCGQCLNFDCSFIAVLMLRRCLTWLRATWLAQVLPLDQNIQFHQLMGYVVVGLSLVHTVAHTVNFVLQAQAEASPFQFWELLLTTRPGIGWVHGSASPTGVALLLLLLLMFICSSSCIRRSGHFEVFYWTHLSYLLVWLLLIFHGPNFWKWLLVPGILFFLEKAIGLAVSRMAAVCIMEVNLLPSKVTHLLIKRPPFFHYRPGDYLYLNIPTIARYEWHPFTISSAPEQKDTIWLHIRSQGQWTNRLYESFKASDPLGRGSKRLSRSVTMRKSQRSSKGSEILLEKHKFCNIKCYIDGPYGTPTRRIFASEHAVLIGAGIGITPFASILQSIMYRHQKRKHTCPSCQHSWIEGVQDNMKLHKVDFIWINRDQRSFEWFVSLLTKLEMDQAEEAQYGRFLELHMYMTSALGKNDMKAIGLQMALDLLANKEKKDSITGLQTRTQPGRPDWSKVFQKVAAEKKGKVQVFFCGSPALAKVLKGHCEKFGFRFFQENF

With `C=CCOC(=O)[C@H]1[C@@H]2C(=O)O[C@@H](c3ccccc3)[C@@H](c3ccccc3)N2[C@@H](c2ccc(OCCOC(=O)[C@H]3C[C@H]4C(=O)N5CCC[C@H]5C(=O)N4[C@H]3c3cccc(OCCO)c3)cc2)[C@]12C(=O)Nc1ccccc12`, the z-score in assay [1] is 1.43; in [2], 0.552; in assay [3], 1.19; in assay [4] it was -0.588; in [5], -1.73; in [6], 0.791. In addition, the z-score is -0.558 in [7]; 0.569 (inactive) in assay [8]; -0.585 in [9]; -0.673 in assay [10]; 0.601 (inactive) in assay [11]; 0.0928 in assay [12]. Moreover, the z-score in [13] was 0.22 (inactive); in assay [14], 1.26 (inactive); in assay [16], 1.16 (inactive); in assay [17], 0.971 (inactive); in [18], 0.184 (inactive); in assay [19], 1.37. Also, the composite z-score in assay [15] was 0.493 (inactive); in assay [20] it was 0.298.

Take `COCCOC(=O)N1C(=O)[C@@]2(c3cc(C#CC4(O)CCCCCC4)ccc31)[C@H](C(=O)NC[C@H](O)c1ccccc1)[C@H]1C(=O)O[C@H](c3ccccc3)[C@H](c3ccccc3)N1[C@@H]2c1ccccc1OCCO`: the z-score in [1] was 0.85; in [2], 0.463; in assay [3] it was 1.76; in [4] it was -1.41; in assay [5], -3.26; in [6], -3.76. Also, the z-score in assay [7] is -1.3; in assay [8] it was 0.951 (inactive); in [9], -0.939; in assay [10] it was -1.75; in assay [11] it was -0.0869 (inactive); in assay [12], -0.0252. The z-score was 1.26 (inactive) in [13]; -1.35 (inactive) in [14]; 3.05 (inactive) in [16]; 0.634 (inactive) in assay [17]; 1.05 (inactive) in assay [18]; -1.93 in [19]. The composite z-score in [15] was 0.811 (inactive); in assay [20] it was -0.105.

For the molecule `CC(=O)NCCCC[C@@H]1NC(=O)[C@@H]2C[C@H](C(=O)O)[C@H](c3cccc(OCCO)c3)N2C1=O`, the z-score is -0.948 in assay [1]; 0.0822 in assay [2]; 0.75 in [3]; -0.988 in assay [4]; -1.8 in assay [5]; 0.267 in [6]. Also, the z-score is 1.31 in assay [7]; 0.317 (inactive) in [8]; 0.501 in assay [9]; 0.483 in [10]; 0.537 (inactive) in assay [11]; 0.377 in [12]. In addition, the z-score was 0.178 (inactive) in [13]; 0.636 (inactive) in [14]; 1.2 (inactive) in assay [16]; 0.504 (inactive) in [17]; 0.167 (inactive) in [18]; 0.873 in assay [19]. Also, the figures for the composite z-score in assay [15] and in assay [20] were -0.252 (inactive) and -0.363, respectively.

Consider `COC(=O)C1=CC(c2ccc(CO)cc2)=CC(c2cccs2)N(C)C=C1C(=O)OC` (stereo not given), for which the z-score in [1] was -1.44; in assay [2], 0.126; in assay [3], 2.32; in assay [4], -0.0015; in assay [5], -0.517; in assay [6], -0.257. Moreover, the z-score in [7] was 0.636; in [8], 0.375 (inactive); in assay [9], -0.327; in assay [10], 0.12; in [11] it was 0.446 (inactive); in [12] it was -0.419. Further, the z-score in assay [13] was -2.16 (inactive); in assay [14] it was 0.173 (inactive); in [16], -0.688 (inactive); in assay [17], 1.05 (inactive); in assay [18] it was 0.542 (inactive); in assay [19] it was 1.05. The values for the composite z-score in assay [15] and in [20] were -1.75 (inactive) and 0.0049, respectively.

Take `COCCCNC(=O)[C@@]1(CCS(=O)(=O)c2ccccc2)N=C(c2ccc(OCCCO)cc2)O[C@H]1c1ccccc1CN=[N+]=[N-]`: the z-score is -0.497 in assay [1]; 1 in [2]; 2.66 in [3]; -0.0301 in assay [4]; 0.872 in assay [5]; -0.532 in assay [6]. The z-score was 1.02 in assay [7]; 0.164 (inactive) in assay [8]; -0.866 in [9]; 0.175 in assay [10]; 0.0658 (inactive) in [11]; -0.404 in assay [12]. Besides, the z-score is -0.938 (inactive) in [13]; 1.21 (inactive) in [14]; -1.49 (inactive) in assay [16]; 1.4 (inactive) in [17]; 0.502 (inactive) in [18]; 0.846 in assay [19]. The composite z-score in assay [15] is -1.02 (inactive); in assay [20], 0.0871.

On to `COCCOC(=O)N1C(=O)[C@@]2(c3cc(C#CC4(O)CCCCCC4)ccc31)[C@H](c1ccccc1OCCO)N1[C@H](c3ccccc3)[C@H](c3ccccc3)OC(=O)[C@H]1[C@@H]2C(=O)Nc1nc2ccccc2s1`, for which the z-score is 0.339 in assay [1]; -0.997 in [2]; 1.65 in assay [3]; -0.133 in [4]; -2.71 in [5]; -4.28 in assay [6]. The z-score in [7] is -2.52; in assay [8], 1.52 (inactive); in assay [9], -1.14; in [10], -0.807; in assay [11], 0.611 (inactive); in assay [12] it was 0.189. In addition, the z-score is 1.15 (inactive) in assay [13]; -0.326 (inactive) in [14]; 2.77 (inactive) in assay [16]; -0.0438 (inactive) in assay [17]; 0.61 (inactive) in assay [18]; -0.346 in assay [19]. In addition, the composite z-score in [15] was 0.764 (inactive); in [20], -0.0765.

As to `COc1ccc([Si](C)(C)[C@H]2[C@H](CCO)O[C@@]3(C(=O)N(Cc4ccc(N5C(=O)c6cccc7cccc5c67)cc4)c4ccccc43)[C@@H]2C)cc1`, the z-score in [1] is 0.378; in assay [2], -1.02; in assay [3] it was 2.06; in assay [4], -2.91; in assay [5], -1.23; in [6], -3.75. Besides, the z-score in [7] is 0.00974; in [8], 1.68 (inactive); in assay [9] it was -1.07; in [10] it was -1.6; in [11] it was -2.51 (inactive); in assay [12], -1.26. Also, the z-score in assay [13] is -0.433 (inactive); in assay [14] it was -2.4 (inactive); in [16], 2.48 (inactive); in assay [17], 2.3 (inactive); in assay [18], 1.4 (inactive); in [19] it was -4.55. Also, the composite z-score in [15] was -0.344 (inactive); in assay [20], 0.0223.

As to `CC(C)C(CO)N1C(=O)[C@@H]2[C@H]3C(=O)OCC=C[C@H]3OC23C=CCN(Cc2ccccc2)C(=O)[C@@H]13` (stereo not given in full), the z-score in assay [1] is 1.61; in assay [2], -0.769; in [3], 0.651; in assay [4], -0.384; in assay [5] it was 0.33; in assay [6] it was 0.0894. For the same molecule, the z-score in [7] is 0.341; in assay [8], 0.232 (inactive); in assay [9], 0.159; in assay [10] it was 1.96; in assay [11], -0.077 (inactive); in [12], 0.25. The z-score in [13] was -1.57 (inactive); in assay [14], 0.699 (inactive); in assay [16] it was -0.752 (inactive); in assay [17], 1.53 (inactive); in assay [18] it was 1.03 (inactive); in assay [19] it was 0.359. Moreover, the composite z-score is -0.429 (inactive) in [15] and 0.411 in assay [20].
